{"source": "the antibiotic and cytotoxicity screens of Wong et al. (2023)", "note": "Among all 39,000 compounds or so, about 3,300 (8.5%) were called active. The full list was thinned out, with actives kept by preference.", "data": [{"test_system": "HepG2", "assay": "cytotoxicity call (relative viability < 0.9)", "conditions": "10 µM", "values": [{"smiles": "CC(C)NC(=O)N(C)C[C@@H]1Oc2ccc(NC(=O)NC3CCCCC3)cc2C(=O)N([C@@H](C)CO)C[C@H]1C", "cytotoxicity call": "inactive"}, {"smiles": "C[C@@H]1CN([C@H](C)CO)C(=O)CCCn2cc(nn2)CO[C@H]1CN(C)C(=O)Nc1ccc(C(C)(C)C)cc1", "cytotoxicity call": "inactive"}, {"smiles": "CC1COC2=C1C(=O)C(=O)c1c2ccc2c1CCCC2(C)C", "note": "(stereo not given)", "cytotoxicity call": "active"}, {"smiles": "CC(C)C[C@H](N)C(=O)O", "cytotoxicity call": "inactive"}, {"smiles": "O=C(O)c1cc(O)c2cccc(O)c2n1", "cytotoxicity call": "inactive"}, {"smiles": "C[C@@H]1CCCCO[C@@H](CN(C)S(=O)(=O)c2ccc(Cl)cc2)[C@H](C)CN([C@H](C)CO)C(=O)c2cc(NS(=O)(=O)c3cccs3)ccc2O1", "cytotoxicity call": "active"}, {"smiles": "c1ccc2[nH]c(-c3ccncc3)nc2c1", "cytotoxicity call": "inactive"}, {"smiles": "C[C@@H]1CN([C@@H](C)CO)C(=O)c2cccc(NS(C)(=O)=O)c2O[C@H]1CN(C)C(=O)Nc1ccc(F)cc1", "cytotoxicity call": "inactive"}, {"smiles": "C[C@H](CO)N1C[C@H](C)[C@H](CN(C)Cc2ccccc2)Oc2ccc(NC(=O)Cn3cnnn3)cc2CC1=O", "cytotoxicity call": "inactive"}, {"smiles": "CNC[C@@H]1Oc2ccc(NC(=O)Cn3cnnn3)cc2C(=O)N([C@H](C)CO)C[C@@H]1C", "cytotoxicity call": "inactive"}, {"smiles": "C[C@H](CO)N1C[C@H](C)[C@@H](CN(C)Cc2ccc(C(F)(F)F)cc2)Oc2ccc(NC(=O)Cc3cn(C)c4ccccc34)cc2C1=O", "cytotoxicity call": "inactive"}, {"smiles": "C[C@@H]1CN([C@@H](C)CO)C(=O)c2cc(NS(=O)(=O)c3ccc(F)cc3)ccc2O[C@H]1CN(C)CC1CC1", "cytotoxicity call": "inactive"}, {"smiles": "C[C@@H]1CN([C@H](C)CO)C(=O)Cc2cc(NS(=O)(=O)c3ccc(Cl)cc3)ccc2O[C@@H]1CN(C)Cc1ccc(Cl)c(Cl)c1", "cytotoxicity call": "active"}, {"smiles": "C[C@@H]1CN([C@H](C)CO)C(=O)CCCn2cc(nn2)CO[C@H]1CN(C)S(=O)(=O)c1ccc(Cl)cc1", "cytotoxicity call": "inactive"}, {"smiles": "C[C@@H]1CCCCO[C@@H](CN(C)Cc2ccc(C(F)(F)F)cc2)[C@H](C)CN([C@@H](C)CO)C(=O)c2cc(NS(=O)(=O)c3ccccc3)ccc2O1", "cytotoxicity call": "active"}, {"smiles": "CSc1nc(-c2ccccc2)cc(-c2cccs2)c1C#N", "cytotoxicity call": "inactive"}]}]}
